Laboratory results: PubChem BioAssay (NCATS)
Results filed as inconclusive are left out. The source made the active and inactive calls. Calls follow the shape of the full dose curve.

assay: Cytotoxicity counterscreen for inhibitors of SARS-CoV-2 cell entry (AID 1645845); conditions: cell viability (SARS-CoV-2 entry assay cells); series mostly up to 57.1 µM; activity change, negative = cytotoxicity: at the top concentration; also: nearly all actives have a fitted effect of over 50% in size
Summary of the method: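 ATP-content luminescence (ATPLite 1step, 15 min RT) read after 48 h compound exposure of Expi293F cells stably expressing human ACE2; normalized to cells-only wells and media-only wells.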
% is scaled to controls: 0 for no effect and ±100 for the full control effect; potency is read from the fitted curve at half-maximal effect.

Row | Structure (SMILES) | activity change, negative = cytotoxicity | outcome | Potency
1 | CO[C@H]1/C=C/O[C@@]2(C)Oc3c(C)c(O)c4c(O)c(c5c(nc6cc(C)ccn65)c4c3C2=O)NC(=O)/C(C)=C\C=C\[C@H](C)[C@H](O)[C@@H](C)[C@@H](O)[C@@H](C)[C@H](OC(C)=O)[C@@H]1C | -8.31% (inactive) | – | –
2 | CC1(N)CCN(c2cccnc2NC(=O)c2nc(-c3ncccc3C(F)(F)F)cnc2N)CC1 | 1.95% (inactive) | – | –
3 | O=C(Nc1cnccc1Cl)N1CCN(Cc2ccc3c(c2)OC(F)(F)O3)CC1 | -19.2% (inactive) | – | –
4 | Cc1cc(C(=O)Nc2cc(Oc3ccc4nc(NC(=O)C5CC5)cn4n3)ccc2C)n(C)n1 | -27.6% (inactive) | – | –
5 | Cc1cc(Nc2ncnc3ccc(NC4=NC(C)(C)CO4)cc23)ccc1Oc1ccn2ncnc2c1 | -9.28% (inactive) | – | –
6 | NS(=O)(=O)c1ccc(NC(=S)N2CCN(C/C=C/c3ccccc3)CC2)cc1 | -24.4% (inactive) | – | –
7 | CNc1ncc2cc(-c3cc(NC(=O)NCCC(C)(C)C)c(F)cc3C)c(C)nc2n1 | – | inactive | –
8 | CN1CCN(c2nc(C3=C(c4c[nH]c5ccccc45)C(=O)NC3=O)c3ccccc3n2)CC1 | – | inactive | –
9 | COc1ccc2nc3n[nH]c(C)c3c(NCCOCCO)c2c1 | -10.7% (inactive) | – | –
10 | CC#CC(=O)N1CCC[C@H]1c1nc(-c2ccc(C(=O)Nc3ccccn3)cc2)c2c(N)nccn12 | 2.05% [at 27.1 µM] (inactive) | – | –
11 | CN(CCO)C1CCN(c2ccc(Nc3ncc4c5ccnc(F)c5n(C5CCCC5)c4n3)nc2)CC1 | -7.25% [at 27.1 µM] (inactive) | – | –
12 | C=C[C@H]1CN2CCC1C[C@@H]2C(O)c1ccnc2ccc(OC)cc12 (some centres undefined) | – | inactive | –
13 | COc1ccc(-c2oc3c(CC=C(C)C)c(OC4O[C@H](CO)[C@@H](O)[C@H](O)[C@H]4O)cc(O)c3c(=O)c2OC2O[C@@H](C)[C@H](O)[C@@H](O)[C@H]2O)cc1 (some centres undefined) | – | inactive | –
14 | CN1C(=O)c2sccc2N(C)c2nc(Nc3ccc(S(N)(=O)=O)cc3)ncc21 | -18.7% (inactive) | – | –
15 | C/C=C/C/C=C/CCC(=O)[C@H]1O[C@H]1C(N)=O | 1.4% (inactive) | – | –
16 | COc1cc2c(cc1OC(C)C)[C@H](c1ccc(Cl)cc1)N(c1ccc(N(C)CC3CCC(N4CCN(C)C(=O)C4)CC3)cc1)C(=O)C2 (some centres undefined) | – | inactive | –
17 | CC(C)N(CCCNC(=O)Nc1ccc(C(C)(C)C)cc1)C[C@H]1O[C@@H](n2ccc3c(N)ncnc32)[C@H](O)[C@@H]1O | -0.287% (inactive) | – | –
18 | O=C(Nc1ccc2[nH]nc(-c3ccncc3)c2c1)[C@@H]1CCN(CC(=O)N2CCN(c3ccc(-c4ncccn4)cc3)CC2)C1 | 1.16% (inactive) | – | –
19 | N[C@@H]1CN(c2c(F)cc3c(=O)c(C(=O)O)cn([C@@H]4C[C@@H]4F)c3c2Cl)CC12CC2 | – | inactive | –
20 | COc1cc2c3c(n(CCCN4CCOCC4)c(=O)c2cc1OC)-c1cc2c(cc1C3=O)OCO2 | -29.9% (inactive) | – | –
21 | COc1cc(-c2cn(C)c(=O)c3cnccc23)c(OC)cc1CN(C)C | – | inactive | –
22 | Nc1ncccc1-c1nc2ccc(-c3ccccc3)nc2n1-c1ccc(C2(N)CCC2)cc1 | – | – | 31.6 µM (active)
23 | C=CC(=O)N1CCC(C2CCNc3c(C(N)=O)c(-c4ccc(Oc5ccccc5)cc4)nn32)CC1 (centres undefined) | -19.4% (inactive) | – | –
24 | Cc1ncc(NC(=O)c2cccc(C(F)(F)F)c2)cc1-c1cnc(OC2CCOCC2)c(N2CCOCC2)c1 | -15.9% (inactive) | – | –
